ChEMBL document CHEMBL3988442, “University of Dundee, Small-Polar-MMV Screening Library” (2021)
Hit rate of the full screen: of about 48,000 compounds, about 13,000 (27%) showed an effect of 50% or more. Some of the results follow.

Each compound was assayed on Wolbachia pipientis (assay: Anti-Wolbachia Cell-Based Screen). Conditions: 5 µM.
Type: functional
Design: scale not given: in the data most compounds retested in dose-response had high values

Row | SMILES | Percent Effect [%]
1 | CCC(Nc1ncccn1)c1ccc(OC)cc1 (stereo unspecified) | 2.346
2 | CCOC(=O)N1CCCn2nc(C(=O)NCCN(C)C)cc2C1 | -7.985
3 | O=C(c1cnc2ccccn12)N1CCCC(c2ccn[nH]2)C1 (stereo unspecified) | 107.7
4 | O=C(NCCN1CCCCCC1=O)NCc1ccc(Cl)s1 | -3.851
5 | OC[C@@H]1CCCN1c1ccc(-c2nc(CCc3ccccc3)no2)cn1 | 1.286
6 | Cc1cccnc1CN1CCCCC1c1ccn2ccnc2n1 (stereo unspecified) | 107.3
7 | Cc1noc(CNc2ccc(OC(F)F)cc2OC(F)F)n1 | -10.63
8 | O=C(CN1CCC(C(=O)c2cc(F)ccc2F)CC1)NC1CC1 | -20.5
9 | COCC1COCCC12CCN(C(=O)CCc1ccccc1)CC2 (stereo unspecified) | -6.521
10 | CCNc1ncc(CN(CCN(C)C)Cc2ccc(C)s2)cn1 | 9.658
11 | CNc1cccc(C2CN(C(=O)CNS(C)(=O)=O)CCO2)n1 (stereo unspecified) | 125.9
12 | Cc1c(CN2CCCCC2)c(O)n(CCCO)c(=O)c1C#N | 106.4
13 | COc1ccccc1-n1cc(C(=O)NCCCn2ccnn2)cn1 | 105.8
14 | Cn1cncc1-c1nnc([C@H]2CCN(Cc3ccc(CO)o3)C2)o1 | -1.062
15 | COCc1nc2cc(NCc3nc(C)cs3)ccc2o1 | 14.28
16 | CN1CCC(NC(=O)NCc2csc(Br)c2)CC1 | -1.868
17 | Cn1cc(CN2CCC3(CC(=O)N(c4ccc5c(c4)OCO5)C3)C2)cn1.O=C(O)C(F)(F)F (stereo unspecified) | -18.04
18 | CCCc1cc(NCCCC2CCOC2)n2nccc2n1 (stereo unspecified) | -21.79
19 | COCc1nc(CNc2cccc(-c3nc(C)c(C)o3)c2)cs1 | -0.1423
20 | NC[C@H]1CC[C@H](C(NC(=O)c2ccccc2)c2ccccn2)CC1 (stereo partly specified) | -1.705
21 | Cc1cnc(CNc2ncc(C)c(-c3cnn(C)c3)n2)cn1 | 99.76
22 | CN1C[C@@H](N)C[C@H]1C(=O)N1CCC(Cc2ccc(F)cc2)CC1 | 81.94
23 | CCc1nc(CNC2CCCCNC2=O)cs1 (stereo unspecified) | -6.937

Row | SMILES | Percent Effect [%]
24 | O=C(N1CCC(Oc2ccncc2)C1)C1(c2cccc(F)c2)CC1 (stereo unspecified) | -3.42
25 | CSc1ccsc1C(=O)NS(=O)(=O)c1cnn(C)c1 | -33.43
26 | O=C(O)C(F)(F)F.O=C1NCC[C@]12CN(Cc1nccs1)C[C@H]2c1ccccc1 | -4.824
27 | CS(=O)(=O)NCc1ccc(C(=O)NCc2ccc3c(c2)CCC3)o1 | 9.511
28 | CC(=O)Nc1nc(C(=O)N2CCC(Nc3cccnn3)CC2)cs1 | -3.618
29 | CN(Cc1csc(-c2ccccc2)n1)C(=O)CCn1ccccc1=O | -32.35
30 | CN(CC(=O)NCC(C)(C)c1ccc2c(c1)OCO2)c1cnccn1 | -4.592
31 | N#Cc1cc2c(=O)n(CC(O)c3cccc(O)c3)ccc2[nH]c1=O (stereo unspecified) | -10.2
32 | c1coc(-c2noc(CN3CCC(c4ccn[nH]4)CC3)n2)c1 | 3.524
33 | C1=CCN(c2nc(CC3CC3)nc3c2CCN(C2CCOCC2)CC3)C1 | -5.944
34 | Cc1cccn2c(=O)cc(CSCC(=O)Nc3nnc(C(C)C)s3)nc12 | 100.1
35 | COC(=O)NC1(C(=O)NCc2ccc(-c3ccn[nH]3)cc2)CCCC1 | -10.61
36 | Cc1cnn(C2CCCN(C(=O)c3cnc4ccccc4n3)C2)c1 (stereo unspecified) | -3.195
37 | O=C(NCc1cnc2n1CCN(Cc1nccs1)CC2)C1CCC1.O=C(O)C(F)(F)F | 95.25
38 | O=S(=O)(c1ccc(Cl)s1)N1CCCC(c2ncc[nH]2)C1 (stereo unspecified) | 4.292
39 | Cc1nn(-c2ccccn2)c(C)c1[C@@H]1C=C[C@@H](NC(=O)CCC(=O)O)C1 | -2.847
40 | CC(=O)N1CCN(C(=O)CNc2cccc(OC(F)F)c2C)CC1 | -4.859
41 | Cc1cc(Nc2nc(C)cc(C)n2)cc(C2CCCN2)n1 (stereo unspecified) | 104
42 | COC(=O)c1cccc(C(=O)N2CCN(c3ccc(Cl)cc3)CC2)n1 | 100.8
43 | Cc1noc(C)c1CCC(=O)N1CCCN(Cc2cscn2)CC1 | -9.58
44 | Cc1nc(N2CCOCC2)nc2c1CN(C(=O)C(C)C)CC2 | 99.02
45 | Cc1ccccc1S(=O)(=O)NC(=O)CSc1ccc2c(c1)OCCO2 | -12.34
46 | Cc1ccc(N2CCc3ncnc(C)c3CC2)nn1 | 98.11

Row | SMILES | Percent Effect [%]
47 | COc1ccc(C(C)Nc2ncc(C(N)=O)cc2Cl)cc1F (stereo unspecified) | -11.64
48 | Cc1ccsc1CCNC(=O)C1(Oc2cccnc2C)CCNCC1 | 14.81
49 | Cc1cc(NC(=O)C(C)N2CCCN(c3nccs3)CC2)on1 (stereo unspecified) | -9.765
50 | Cc1cc(C)n(CC2CN(Cc3cccc(C(N)=O)c3)CCO2)n1 (stereo unspecified) | -10.5
51 | N#Cc1ccc(CN2CCN(C(=O)C3CCC3)[C@@H]3CS(=O)(=O)C[C@@H]32)cc1 | -4.315
52 | CNC(=O)Cc1noc(-c2cc3c(s2)CCC(C)(C)C3)n1 | -4.639
53 | c1coc(CN2CCC3(CC2)CC(N2CCCC2)CO3)c1 (stereo unspecified) | -47.38
54 | O=C(NCCCn1cccn1)C1COCC(=O)N1Cc1ccccc1 (stereo unspecified) | -30.45
55 | O=S(=O)(C1CC1)N1CCn2c(Cn3cccn3)cnc2C1 | 7.108
56 | CCc1nc(CC(=O)NC(C#N)CC)cs1 (stereo unspecified) | -7.062
57 | COc1ccc(CN[C@@H]2CO[C@H](CNC(=O)N3CCOCC3)[C@H]2O)cc1 | 3.527
58 | O=C(Cn1cnc(NC(=O)CC2CCCC2)n1)NCc1ccccc1 | -4.841
59 | O=C(COc1ccc(F)cc1)N1CCO[C@H]2[C@@H](OCC3CC3)CC[C@@H]21 | 107
60 | CCS(=O)(=O)N1CCOC2(CCCN(c3ccc(C)nn3)C2)C1.O=C(O)C(F)(F)F (stereo unspecified) | 0.7716
61 | COCCC(=O)N1CCC(NC(=O)c2cscc2C)CC1 | 4.5
62 | CNC(=O)c1cccc(CC2COCCN(Cc3ccc(C)o3)C2)n1 (stereo unspecified) | 193.8
63 | CN(C)C(=O)C1CCN(Cn2nc(-c3ccc(F)cc3)oc2=O)CC1 | 103.8
64 | COc1cccc(F)c1C(C)NC(=O)NCc1ccnc(C)n1 (stereo unspecified) | 15.11
65 | CCOc1cccc(C(C)NCc2c(C)nn(C)c2N(C)C)c1 (stereo unspecified) | 98.21
66 | Cc1ccc(-c2ccnc(N(C)CC3CCCO3)n2)c(C)n1 (stereo unspecified) | 111.2
67 | O=C(O)C(F)(F)F.O=C(c1cscn1)N1CC[C@@H]2[C@@H]1CCN2CC1CCOCC1 | 90.26
68 | COc1ccccc1CC1CCCN(CCC(N)=O)C1 (stereo unspecified) | -12.09
69 | O=C1CNc2ncnc(Nc3cnn(Cc4ccc(F)cc4)c3)c2N1 | 101.7

Row | SMILES | Percent Effect [%]
70 | CCCOC1CCCN(c2nc(COC)nc3c2cnn3C)C1 (stereo unspecified) | 118.8
71 | CC(=O)N1CCN(Cc2nccs2)CC2(CC(=O)N(C)C2)C1.O=C(O)C(F)(F)F (stereo unspecified) | 92.61
72 | Cc1cccnc1NC(=O)C1CCN(C(C)C(=O)NC(C)(C)C)CC1 (stereo unspecified) | -8.313
73 | CC(C)n1cnnc1CN(C)CC1CCCNC1 (stereo unspecified) | -3.149
74 | O=C(C1CCCO1)N1CCCn2c(nnc2Cn2cccn2)C1 (stereo unspecified) | -13.04
75 | CN(c1ccc(CNc2ccc(Cl)cn2)cc1)S(C)(=O)=O | 3.879
76 | CNC(=O)NC(=O)CN1CCC(c2c[nH]c3ccc(OC)cc23)CC1 | -6.098
77 | Cc1cccc(C(C(=O)N2CCN(C(=O)c3ccc[nH]3)CC2)N(C)C)c1 (stereo unspecified) | 8.522
78 | Cc1cc(C2CCCN(CCCNS(C)(=O)=O)C2)n[nH]1 (stereo unspecified) | -11.22
79 | O=C(c1c[nH]c(=O)c(Cl)c1)N1C[C@@H]2CC[C@H](C1)N(Cc1ccccc1)C2 | -15.02
80 | CN(CC(F)(F)F)C(=O)c1ccc(F)c(NS(C)(=O)=O)c1 | -3.424
81 | NC(=O)CN1CCC(NC(=O)COc2ccc(Cl)c(Cl)c2)CC1 | 99.17
82 | Cl.O=C(NC1CCCC1)c1cc(C2CCCNC2)n[nH]1 (stereo unspecified) | 150.1
83 | Cc1nccn1CC1CCCN(C(=O)Cc2ccsc2)C1 (stereo unspecified) | 91.27
84 | Cc1cccc(N2CCC3(CCCN3Cc3cnn(C)c3C)CC2)n1 | 9.163
85 | CN(c1ncnc2sccc12)C1CCCN(c2cccnn2)C1 (stereo unspecified) | 17
86 | Cc1ccc(CN2CCN(c3nc4c(s3)c(C)nn4C)C(C)C2=O)cc1 (stereo unspecified) | -1.858
87 | CCn1cnnc1CNC(=O)N1CCN(c2ccccc2OC)CC1 | 95.25
88 | CC(=O)NCCNc1nc(-c2ccccn2)nc2c1c(C)nn2C | -13.51
89 | Cn1cc(C2CCCN2C(=O)c2cnc(-c3ncccn3)s2)cn1 (stereo unspecified) | 107.5
90 | CC(C)Cc1noc(CN2CCOC(Cn3cncn3)C2)n1 (stereo unspecified) | -1.295
91 | CC(C)N1CCn2c(COCC3CCOCC3)cnc2C1C.O=C(O)C(F)(F)F (stereo unspecified) | 6.159
92 | CCCn1ncc(-c2ccnc(NC3CC(C)(C)NC(C)(C)C3)n2)c1C | 10.1

Row | SMILES | Percent Effect [%]
93 | O=C(O)C(F)(F)F.O=C(O)C(F)(F)F.c1ccc(CN2CCCn3nnc(COc4ccccn4)c3C2)nc1 | -12.56
94 | Cc1ncccc1-c1cc2cccnc2n1CCCNC(=O)C(C)(C)C.Cl | 83.99
95 | Cc1nnc(-c2cccc(C#N)c2)n1C1CCN(C(C)C)C1=O (stereo unspecified) | 107.2
96 | CN1CCN([C@@H]2CCN(Cc3cccc(-n4cccn4)c3)C[C@H]2O)CC1 | -7.292
97 | CCOc1ccccc1OCC(=O)NCc1ncc(C)c(OC)c1C | 8.111
98 | Cc1cccc(C(C(=O)NCC2(Cn3nc(C)cc3C)CC2)N(C)C)c1 (stereo unspecified) | -2.816
99 | O=C1CCCN1CCc1noc(-c2ccc(Cl)cc2)n1 | 5.135
100 | COCCN(C(=O)c1cc(C)no1)c1ccc(C#N)cc1 | -3.36
101 | Cc1cnn(C2CCCN(C(=O)Cc3ccc(C)s3)C2)c1 (stereo unspecified) | 107.6
102 | Cc1cc(C)c(Cn2cncn2)cc1CN1CC[C@H](CO)[C@@H](O)C1 | 2.193
103 | CC1(c2ccccc2)CCC(=O)N(CCCN2CCOCC2)C1 (stereo unspecified) | 6.196
104 | Cn1cccc1C(=O)N1CCCC2(CCCN2Cc2cccnc2)C1 (stereo unspecified) | 0.2442
105 | CN(Cc1cc2n(n1)CCCNC2)Cc1ccno1 | -18.26
106 | COc1cccc(-c2noc3c2CN(c2ncnc4c2CCC4)CC3)c1 | -1.898
107 | Cc1cc(C(=O)Cn2cnnc2[S+](C)[O-])cc(C)c1F (stereo unspecified) | 2.039
108 | Cc1nccc([C@H]2C[C@@H]3CCN(S(=O)(=O)C4CC4)C[C@H]3O2)n1 | 101.1
109 | O=C(CC(F)(F)F)NCC(O)c1ccc2ccccc2c1 (stereo unspecified) | -2.994
110 | CNS(=O)(=O)c1cccc(CNc2ccc(C(F)(F)F)nn2)c1 | 12.46
111 | COc1ccccc1CN(C)C(=O)c1cc(CN2CCC(O)CC2)on1 | -15.1
